Source: PubChem BioAssay AID720579 (National Center for Advancing Translational Sciences (NCATS), 2013)
Among all 310,000 compounds or so, about 1,900 (0.61%) were called active. Inconclusive results (about 8%) are left out. Only a selection was taken, and actives are over-represented in it overall. Values without a mark were called inactive. The call rests on the fitted dose curve; tested in A549 cells.

Experiment: qHTS for Stage-Specific Inhibitors of Vaccinia Orthopoxvirus: mCherry Reporter Primary qHTS; further: nearly all actives have a fitted effect of over 35% in size
Conditions: Vaccinia virus mCherry reporter infection, fluorescence; series mostly up to 36.5 µM; activity change, negative = inhibition: at the top concentration
On the % scale 0 is the no-effect control and ±100 the full control effect; potency means the concentration at half of the fitted maximal effect.

Question: For `Cc1ncc(CO)c(/C=N/NC(=O)c2cccc(S(=O)(=O)N3CCCC3)c2)c1O`, which “outcome” value is on record?
Answer: Its value is “inactive”.

Question: Which Potency does the source give for `C/C=C/NNC(=O)Cc1ccc(OC)cc1` here?
Answer: Its Potency is 11.2 µM (active).

Question: For `Cc1ccc(-c2ccnc(-n3ncc(C(=O)N(C)Cc4cccc5ncccc45)c3C3CC3)n2)o1`, which “activity change, negative = inhibition” value is on record?
Answer: The value was -4.61%.

Question: With `CC(=O)N1Cc2cc(C(=O)NCc3cccc(F)c3)nc(-c3cccc(C4=CCCC4)c3)c2[C@H]1CCO` as the compound, how does the “activity change, negative = inhibition” value read?
Answer: Its value is -22.7%.

Question: For `Nc1nonc1-n1nnc(C(=O)N/N=C/c2cc(Br)ccc2O)c1CSC1=NCCS1`, which Potency is on record?
Answer: Its Potency is 7.08 µM (active).

Question: Which “activity change, negative = inhibition” value does the source give for `N#Cc1ccc(C(C(=O)NCc2ccccc2)n2c(=O)c(-c3ccco3)nc3ccccc32)cc1` (centres undefined) here?
Answer: The value was 3.83%.

Question: For `C/C(=N\NC(=O)Cc1ccc(Cl)cc1)c1ccccn1`, which Potency is on record?
Answer: The Potency was 5.01 µM (active).

Question: Which “outcome” value does the source give for `CC(=O)c1cccc(-c2cnc3c(NC=O)cc(-c4ccccc4Oc4ccccc4)cn23)c1` here?
Answer: Its value is “inactive”.

Question: For `COc1ccc(NS(=O)(=O)c2ccc(NC(=S)NC(=O)/C=C/c3ccc(C)cc3)cc2)nn1`, which “activity change, negative = inhibition” value is on record?
Answer: Its value is -23.6%.

Question: With `Oc1ccc(/C=N/Nc2ccc(C(F)(F)F)cn2)cc1O` as the compound, how does the Potency read?
Answer: Its Potency is 10 µM (active).

Question: With `CC(C)=CCc1c(O)c(CC=C(C)C)c2occ(-c3ccc(O)cc3)c(=O)c2c1O` as the compound, how does the “activity change, negative = inhibition” value read?
Answer: Its value is -20.4%.

Question: With `Cc1ccc(S(=O)(=O)N(CCc2ccccc2)c2ccc3c(c2)C2CC3CCN2C(=O)OCc2ccccc2)cc1` (centres undefined) as the compound, how does the “activity change, negative = inhibition” value read?
Answer: Its value is -6.6%.

Question: Which “activity change, negative = inhibition” value does the source give for `COC(=O)[C@]12CCCCC=C1N(Cc1ccc3c(c1)OCO3)C(=O)[C@H](CC(=O)NCc1cccs1)C2` here?
Answer: The value was -23.1%.

Question: With `CN(C)c1cccc(NC(=O)c2ccc(-c3ccc(F)c(F)c3)c3ccoc23)c1` as the compound, how does the “outcome” value read?
Answer: The value was “inactive”.

Question: With `COc1ccc2c(c1O)-c1cccc3c1[C@@H](C2)N(C)CC3` as the compound, how does the “activity change, negative = inhibition” value read?
Answer: Its value is -17.5%.

Question: With `Cc1cccc(-n2c(C)cc(/C=N/NC(N)=S)c2C)c1` as the compound, how does the “activity change, negative = inhibition” value read?
Answer: Its value is -5.12%.

Question: With `Cc1ccc2nc(-c3ccco3)c(Cc3cccc(Cl)c3)n2c1` as the compound, how does the “outcome” value read?
Answer: Its value is “inactive”.

Question: For `CCCC[C@@H]1CN=C(N)N1CCc1cc(C(F)(F)F)cc(C(F)(F)F)c1`, which Potency is on record?
Answer: The Potency was 11.2 µM (active).

Question: With `OCCC#Cc1ccc(N2C(c3ccsc3)=Cc3ccc(F)cc3C2c2c[nH]c3ccccc23)cc1` (centres undefined) as the compound, how does the “activity change, negative = inhibition” value read?
Answer: Its value is 8.59%.

Question: Which “activity change, negative = inhibition” value does the source give for `COC(=O)C1=CN(Cc2ccc(OC)c(OC)c2)C=C(C(=O)OC)C1c1cccs1` here?
Answer: The value was -12.4%.

Question: Which “activity change, negative = inhibition” value does the source give for `FC(F)(F)c1cccc(N/N=C/c2ccccc2)c1` here?
Answer: The value was -17.6%.

Question: Which “activity change, negative = inhibition” value does the source give for `COc1ccc(CC(=O)NC(C)CCc2ccccc2)cc1` (centres undefined) here?
Answer: Its value is 2.27%.

Question: For `CCOC(=O)[C@]12CCCC=C1N(CCC1=CCCCC1)C(=O)[C@H](CC(=O)N1CCCCC1)C2`, which “activity change, negative = inhibition” value is on record?
Answer: Its value is -13.6%.

Question: For `COc1c(Cl)cc(Cl)cc1C(=O)Nc1cccc2cccnc12`, which “outcome” value is on record?
Answer: Its value is “inactive”.

Question: For `CCOC(=O)[C@]12CCCC=C1N(CCC1=CCCCC1)C(=O)[C@H](CC(=O)N1CCN(C(=O)c3ccco3)CC1)C2`, which “outcome” value is on record?
Answer: Its value is “inactive”.

Question: Which “outcome” value does the source give for `Clc1ccc2nc(-c3ccccc3)nc(C(Cl)Cl)c2c1` here?
Answer: Its value is “inactive”.

Question: With `Cc1ccc(S(=O)(=O)N2CC3C(=O)C[C@@H](c4ccccc4Cl)N(S(=O)(=O)c4ccc(C)cc4)C3CC2c2ccccc2)cc1` (some centres undefined) as the compound, how does the “outcome” value read?
Answer: Its value is “inactive”.

Question: For `CC(=O)Nc1cccc(Nc2nc(-c3cccs3)nc3ccccc23)c1`, which Potency is on record?
Answer: The Potency was 7.08 µM (active).

Question: With `O=C1N=C(N2CCCC2)S/C1=C\c1cccc(Br)c1` as the compound, how does the “activity change, negative = inhibition” value read?
Answer: Its value is -2.62%.

Question: Which “activity change, negative = inhibition” value does the source give for `O=C(CCN1C(=O)/C(=C/c2cccs2)SC1=S)NNC(=O)c1cccc(O)c1` here?
Answer: Its value is -8.34%.

Question: Which outcome does the source give for `Fc1ccc(/C=N/Nc2nc(-c3cccnc3)nc3ccccc23)cc1` here?
Answer: The outcome was “inactive [at 7.34 µM]”.

Question: With `Cc1[nH]c2ccccc2c1C(=O)c1cc([C@H](NC(=O)OC(C)(C)C)C(C)C)sc1N` as the compound, how does the “activity change, negative = inhibition” value read?
Answer: Its value is -10.6%.

Question: Which “activity change, negative = inhibition” value does the source give for `CN(C)c1ccc(/C=C2\C=Cc3ccccc32)cc1Br` here?
Answer: Its value is -17.2%.

Question: With `CCOC(=O)C1=CCC(c2ccc(F)cc2)N(S(=O)(=O)c2ccc(C)cc2)C1` (centres undefined) as the compound, how does the “activity change, negative = inhibition” value read?
Answer: The value was 18.9%.

Question: Which “activity change, negative = inhibition” value does the source give for `CCCCC(CCCC)c1ccc(C=Nc2ccc(/C=C/c3ccnc4ccccc34)cc2)cc1` here?
Answer: Its value is -8.04%.

Question: For `CCN(C(=O)Nc1cccc2ccccc12)c1ccccc1`, which “activity change, negative = inhibition” value is on record?
Answer: Its value is -9.5%.

Question: For `COC1CC(OC2CC[C@@]3(C=O)C4CC[C@]5(C)C(C6=CC(=O)OC6)CC[C@@]5(O)C4CC[C@]3(O)C2)OC(C)C1O` (some centres undefined), which Potency is on record?
Answer: Its Potency is 2.51 µM (active).

Question: Which Potency does the source give for `CCOc1ccc(/C=N/NC(N)=S)cc1` here?
Answer: Its Potency is 1 µM (active).

Question: With `Cc1ccc(C)c(S(=O)(=O)n2nc(C)c(S(=O)(=O)N3CCC(C)CC3)c2C)c1` as the compound, how does the “activity change, negative = inhibition” value read?
Answer: The value was 7.85%.

Question: For `SCc1nc2ccc(Cl)cc2[nH]1`, which “activity change, negative = inhibition” value is on record?
Answer: Its value is -20.9%.

Question: Which “outcome” value does the source give for `Cn1nccc1CNC(=O)c1ccnn1C` here?
Answer: The value was “inactive”.

Question: With `O=C1C(Sc2cccc(F)c2)=C[C@@]2(O)CC[C@@H](O)[C@]1(Sc1cccc(F)c1)[C@H]2O` as the compound, how does the “activity change, negative = inhibition” value read?
Answer: Its value is -11.8%.

Question: For `Cc1cccc(N2CCN(c3ccc(NC(=O)/C=C\C(=O)O)cc3)CC2)c1`, which “activity change, negative = inhibition” value is on record?
Answer: Its value is -0.733%.

Question: With `CCCCCCCCN1C(=O)[C@H](CC(=O)NCc2cccc3ccccc23)C[C@@]2(C(=O)OC)CCCCC=C12` as the compound, how does the “activity change, negative = inhibition” value read?
Answer: Its value is -22.5%.

Question: Which “activity change, negative = inhibition” value does the source give for `COCOCCn1cc(CN2CCS(=O)(=O)N(Cc3ccc(-c4ccc(OC)cc4)cc3)C(CC(C)C)C2=O)nn1` (centres undefined) here?
Answer: The value was -13.6%.

Question: For `C=C1C([C@@]2(C)C(OC(C)=O)CC(=O)O[C@@](C)(COC(C)=O)C2CC(=O)OC)C(OC=O)C(OC(=O)C(O)C(C)CC)[C@]2(C)C(c3ccoc3)CC(=O)C12O` (some centres undefined), which Potency is on record?
Answer: Its Potency is 2 µM (active).

Question: Which Potency does the source give for `Cc1ccnc(NC(=O)C2CCN(S(=O)(=O)c3c(C)c(C)cc(C)c3C)CC2)c1` here?
Answer: Its Potency is 11.2 µM (active).

Question: Which “activity change, negative = inhibition” value does the source give for `CC(=O)N1Cc2cc(C(=O)NCc3cccc(F)c3)nc(-c3cccc(C4=CCCCC4)c3)c2[C@H]1CCO` here?
Answer: Its value is 19.3%.

Question: For `CCCCC[C@@H]1C=C(C(=O)OCC)[C@H](c2ccccc2)N1S(=O)(=O)c1ccc(C)cc1`, which “activity change, negative = inhibition” value is on record?
Answer: Its value is 5.26%.
